For 5 compounds, composite z-score and z-score results are on record in PubChem BioAssay.

The source made the active and inactive calls.

Test [1] has as its system PRMT1 (protein arginine N-methyltransferase 1). The test can be described thus: PRMT1 binders on small-molecule microarrays, primary screen, biochemical, small-molecule microarray, 635 nm fluorescence (AID 1088).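 Further: binding of Prmt1 protein to compounds spotted on small-molecule microarray slides.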 The note with it: small-molecule microarray binding, higher = more signal.
Test [2] is described as follows: yeast growth modulation, basal conditions, primary screen, YJM789 clinical isolate, OD600, 24 h (AID 1089).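 Further: growth of clinical yeast isolate S. cerevisiae YJM 789 seeded 1000 cells per well; test concentration not given here.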 To be noted: S. cerevisiae YJM789 growth, higher = more signal, called active from +8 up or from −8 down.
A short description of test [3]: fission yeast growth modulation, primary screen, strain 972, OD600, 24 h, no modulator (AID 1090).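 Further: basal condition with compound alone and no growth modifier present; test concentration not given here.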 The note with it: S. pombe 972 growth, higher = more signal, called active from +8 up or from −8 down.
A short description of test [4]: S. cerevisiae growth modulation with rapamycin, primary screen, strain BY4716, OD600, 96 h (AID 1091). Further: test concentration not given here. To be noted: higher = more signal, called active from +8 up or from −8 down.
For test [5], the target named is Torsin-1A-interacting protein 2 (Homo sapiens) (UniProt Q8NFQ8). The experiment in a line: LULL1 binders on small-molecule microarray, primary screen, cell lysate, human LULL1 lysate, 635/667 nm fluorescence (AID 1092).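 Further: probe is lysate of COS7 cells overexpressing human LULL1; score merges per-feature 667 nm fluorescence with signal-to-noise.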 To be noted: hLULL1 lysate binding, 635 nm fluorescence, higher = more signal.
A short description of test [6]: E. coli growth modulation, two-sided OD650, primary screen, E. coli filamentation project, strain DRC41, 24 h (AID 1093).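 Further: MC1000 strain lacking acrAB efflux and sulA so SOS filamentation is blocked; test concentration not given here.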 The note with it: OD650, 24 h, higher = more signal, called active from +8 up or from −8 down.
The nature of test [7]: small-molecule microarray binders of probe aLefty2, primary screen, biochemical, biotinylated probe, 635/667 nm fluorescence (AID 1094).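 Further: score merges spot fluorescence near 667 nm with spot signal-to-noise ratio.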 To be noted: higher = more signal.
The subject of test [8] is Noggin (protein binding on small-molecule microarray). The test can be described thus: Noggin binders on small-molecule microarray, primary screen, biochemical, 635/667 nm fluorescence (AID 1095).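 Further: score merges 667 nm feature fluorescence with signal to noise over triplicate slides.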 The note with it: 635 nm fluorescence, higher = more signal.
In test [9] the target is Neurogenic locus notch homolog protein 3 (Homo sapiens) (UniProt Q9UM47). The experiment in a line: NOTCH3 binders on small-molecule microarray, primary screen, biochemical, 635/667 nm fluorescence (AID 1096). The note with it: NOTCH3 binding, 635 nm fluorescence, higher = more signal.
Test [10] can be described thus: small-molecule microarray binders of probe aEGFR, primary screen, biochemical, biotinylated probe, 635/667 nm fluorescence (AID 1097).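 Further: probe is a biotinylated anti-EGFR antibody binding compounds printed on slides; score combines fluorescence near 667 nm and signal to noise of each spot.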 The note with it: higher = more signal.
In test [11] the test system is Plasmodium falciparum Sir2 (PF13_0152, Sir2A). The experiment in a line: pfSir2 binders on small-molecule microarrays, primary screen, biochemical, small-molecule microarray, 635 nm fluorescence (AID 1098).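 Further: score merges spot fluorescence intensity with its signal-to-noise ratio.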 To be noted: small-molecule microarray binding, fluorescence 635 nm; higher = more signal.
The nature of test [12]: small-molecule microarray binders of probe aDKK1, primary screen, biochemical, biotinylated probe, 635/667 nm fluorescence (AID 1099).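 Further: score merges 667nm spot fluorescence with signal to noise across triplicate slides; reference of the scale not given here.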 The note with it: higher = more signal.
Test [13] is described as follows: small-molecule microarray binders of probe aCHRDL2, primary screen, biochemical, biotinylated probe, 635/667 nm fluorescence (AID 1100). To be noted: higher = more signal.
A short description of test [14]: splicing luciferase reporter signal modulators, primary screen, spliceosome inhibition project, cell-based, HEK293, splice +/- reporter (AID 1101).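 Further: HEK293 cells carrying a splicing-competent luciferase reporter gene; test concentration not given here.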 To be noted: luminescence, 24 h, higher = more signal, called active from +8 up or from −8 down. On the technique in general: Reporter assays use an easily measured gene product as a stand-in for the process of interest.

The target in test [15] is Fibroblast growth factor 10 (Homo sapiens) (UniProt O15520). The test can be described thus: FGF10 binders on small-molecule microarrays, primary screen, biochemical, small-molecule microarray, 635 nm fluorescence (AID 1102). The note with it: FGF10 binding, fluorescence 635 nm, higher = more signal.
Test [16] deals with glycogen synthase kinase-3 (GSK3A per assay name; protocol says GSK3B). The test can be described thus: GSK3 binders on small-molecule microarrays, primary screen, biochemical, small-molecule microarray, 635 nm fluorescence, GSK3A (AID 1103). Further: the record names both GSK3A and GSK3B. To be noted: small-molecule microarray binding, fluorescence 635 nm; higher = more signal.
Test [17] has as its target Epidermal growth factor receptor (Homo sapiens) (UniProt P00533). The experiment in a line: EGFR binders on small-molecule microarrays, primary screen, biochemical, small-molecule microarray, 635 nm fluorescence (AID 1104).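 Further: score merges 667 nm emission intensity with spot signal to noise over triplicate slides.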 The note with it: EGFR binding, higher = more signal.
The target in test [18] is Follistatin-related protein 3 (Homo sapiens) (UniProt O95633). The test can be described thus: FSTL3 binders on small-molecule microarrays, primary screen, biochemical, small-molecule microarray, 635 nm fluorescence (AID 1105).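 Further: score merges emission near 667 nm and signal to noise per printed spot across three slides.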 The note with it: FSTL3 binding, higher = more signal.
In test [19] the target is Dickkopf-related protein 1 (Homo sapiens) (UniProt O94907). The test can be described thus: DKK1 binders on small-molecule microarrays, primary screen, biochemical, small-molecule microarray, 635 nm fluorescence scan (AID 1106).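 Further: score merges emission near 667 nm with signal to noise over three replicate slides.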 The note with it: DKK1 binding, higher = more signal.
Test [20] concerns Inhibin beta A chain (activin A). The experiment in a line: INHBA (activin A) binders on microarrays, primary screen, biochemical, small-molecule microarray, 635 nm fluorescence scan (AID 1107).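 Further: mouse activin A protein probed at 4.33 µg/mL on printed slides; score merges bound-protein fluorescence near 667 nm with spot signal-to-noise.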 The note with it: small-molecule microarray binding, higher = more signal.

Sequence of Torsin-1A-interacting protein 2 (Homo sapiens) (Q8NFQ8 whole entry, looked up): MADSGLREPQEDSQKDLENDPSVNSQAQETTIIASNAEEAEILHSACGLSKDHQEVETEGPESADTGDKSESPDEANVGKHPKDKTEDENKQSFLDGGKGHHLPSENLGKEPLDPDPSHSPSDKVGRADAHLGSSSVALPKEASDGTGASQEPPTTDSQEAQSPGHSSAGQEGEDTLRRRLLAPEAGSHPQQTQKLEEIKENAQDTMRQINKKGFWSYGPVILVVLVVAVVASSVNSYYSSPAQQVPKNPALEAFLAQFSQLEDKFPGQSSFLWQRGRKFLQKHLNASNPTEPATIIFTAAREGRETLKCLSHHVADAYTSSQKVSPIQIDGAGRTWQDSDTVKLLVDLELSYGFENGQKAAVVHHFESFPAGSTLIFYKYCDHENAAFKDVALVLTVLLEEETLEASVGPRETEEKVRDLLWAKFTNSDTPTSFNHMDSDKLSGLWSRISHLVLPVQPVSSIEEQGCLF
Sequence of Dickkopf-related protein 1 (Homo sapiens) (O94907 whole entry, looked up): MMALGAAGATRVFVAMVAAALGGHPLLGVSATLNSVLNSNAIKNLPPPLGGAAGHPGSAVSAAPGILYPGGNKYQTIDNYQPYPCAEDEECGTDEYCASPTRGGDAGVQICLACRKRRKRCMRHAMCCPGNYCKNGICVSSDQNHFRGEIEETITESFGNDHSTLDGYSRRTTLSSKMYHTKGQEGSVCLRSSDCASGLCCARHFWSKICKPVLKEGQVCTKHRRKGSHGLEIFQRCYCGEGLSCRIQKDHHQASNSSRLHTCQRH
Sequence of Epidermal growth factor receptor (Homo sapiens) (P00533 whole entry, looked up): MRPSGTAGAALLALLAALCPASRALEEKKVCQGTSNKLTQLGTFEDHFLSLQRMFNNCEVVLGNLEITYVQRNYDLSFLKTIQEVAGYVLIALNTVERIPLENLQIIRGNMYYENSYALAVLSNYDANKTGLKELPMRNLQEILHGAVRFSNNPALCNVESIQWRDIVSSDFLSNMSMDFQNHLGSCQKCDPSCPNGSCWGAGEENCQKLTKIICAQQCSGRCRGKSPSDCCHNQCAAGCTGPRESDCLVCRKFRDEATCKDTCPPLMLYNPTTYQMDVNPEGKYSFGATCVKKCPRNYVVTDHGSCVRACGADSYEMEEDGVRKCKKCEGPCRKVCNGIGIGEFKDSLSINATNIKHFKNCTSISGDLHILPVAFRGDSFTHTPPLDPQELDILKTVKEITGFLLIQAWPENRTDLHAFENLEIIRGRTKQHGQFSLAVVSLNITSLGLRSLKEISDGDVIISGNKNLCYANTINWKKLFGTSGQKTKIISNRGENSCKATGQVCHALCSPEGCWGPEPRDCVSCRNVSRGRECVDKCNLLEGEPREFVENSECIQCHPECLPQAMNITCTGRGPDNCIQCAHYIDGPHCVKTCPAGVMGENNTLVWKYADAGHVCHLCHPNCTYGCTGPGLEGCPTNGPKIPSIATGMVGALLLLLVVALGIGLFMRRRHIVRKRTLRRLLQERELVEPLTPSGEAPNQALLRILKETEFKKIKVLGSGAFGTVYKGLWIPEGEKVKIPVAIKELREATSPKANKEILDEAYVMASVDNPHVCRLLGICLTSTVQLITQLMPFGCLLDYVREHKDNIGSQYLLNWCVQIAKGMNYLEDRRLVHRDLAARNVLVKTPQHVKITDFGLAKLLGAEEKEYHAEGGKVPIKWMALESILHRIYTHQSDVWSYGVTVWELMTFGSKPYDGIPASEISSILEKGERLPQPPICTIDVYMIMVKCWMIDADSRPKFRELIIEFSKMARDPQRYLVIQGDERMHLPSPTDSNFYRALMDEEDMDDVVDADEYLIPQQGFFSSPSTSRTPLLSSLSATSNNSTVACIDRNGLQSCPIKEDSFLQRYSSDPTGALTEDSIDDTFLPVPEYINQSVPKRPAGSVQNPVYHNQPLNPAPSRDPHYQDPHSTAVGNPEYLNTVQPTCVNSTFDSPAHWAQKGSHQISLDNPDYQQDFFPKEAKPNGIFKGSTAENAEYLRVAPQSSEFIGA
Sequence of Follistatin-related protein 3 (Homo sapiens) (O95633 whole entry, looked up): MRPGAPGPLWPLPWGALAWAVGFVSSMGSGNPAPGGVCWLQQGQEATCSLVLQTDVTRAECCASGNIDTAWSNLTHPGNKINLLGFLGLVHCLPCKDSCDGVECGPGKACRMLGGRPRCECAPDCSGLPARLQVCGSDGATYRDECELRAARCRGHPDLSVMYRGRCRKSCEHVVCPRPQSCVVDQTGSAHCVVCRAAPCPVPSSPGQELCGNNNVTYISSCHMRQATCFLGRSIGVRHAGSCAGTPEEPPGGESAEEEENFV
Sequence of Fibroblast growth factor 10 (Homo sapiens) (O15520 whole entry, looked up): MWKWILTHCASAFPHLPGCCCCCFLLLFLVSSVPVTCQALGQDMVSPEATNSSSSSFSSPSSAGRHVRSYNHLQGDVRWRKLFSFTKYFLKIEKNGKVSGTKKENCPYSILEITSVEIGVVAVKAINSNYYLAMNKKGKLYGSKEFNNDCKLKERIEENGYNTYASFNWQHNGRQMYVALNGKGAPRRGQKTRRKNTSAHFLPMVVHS
Sequence of Neurogenic locus notch homolog protein 3 (Homo sapiens) (Q9UM47 whole entry, looked up): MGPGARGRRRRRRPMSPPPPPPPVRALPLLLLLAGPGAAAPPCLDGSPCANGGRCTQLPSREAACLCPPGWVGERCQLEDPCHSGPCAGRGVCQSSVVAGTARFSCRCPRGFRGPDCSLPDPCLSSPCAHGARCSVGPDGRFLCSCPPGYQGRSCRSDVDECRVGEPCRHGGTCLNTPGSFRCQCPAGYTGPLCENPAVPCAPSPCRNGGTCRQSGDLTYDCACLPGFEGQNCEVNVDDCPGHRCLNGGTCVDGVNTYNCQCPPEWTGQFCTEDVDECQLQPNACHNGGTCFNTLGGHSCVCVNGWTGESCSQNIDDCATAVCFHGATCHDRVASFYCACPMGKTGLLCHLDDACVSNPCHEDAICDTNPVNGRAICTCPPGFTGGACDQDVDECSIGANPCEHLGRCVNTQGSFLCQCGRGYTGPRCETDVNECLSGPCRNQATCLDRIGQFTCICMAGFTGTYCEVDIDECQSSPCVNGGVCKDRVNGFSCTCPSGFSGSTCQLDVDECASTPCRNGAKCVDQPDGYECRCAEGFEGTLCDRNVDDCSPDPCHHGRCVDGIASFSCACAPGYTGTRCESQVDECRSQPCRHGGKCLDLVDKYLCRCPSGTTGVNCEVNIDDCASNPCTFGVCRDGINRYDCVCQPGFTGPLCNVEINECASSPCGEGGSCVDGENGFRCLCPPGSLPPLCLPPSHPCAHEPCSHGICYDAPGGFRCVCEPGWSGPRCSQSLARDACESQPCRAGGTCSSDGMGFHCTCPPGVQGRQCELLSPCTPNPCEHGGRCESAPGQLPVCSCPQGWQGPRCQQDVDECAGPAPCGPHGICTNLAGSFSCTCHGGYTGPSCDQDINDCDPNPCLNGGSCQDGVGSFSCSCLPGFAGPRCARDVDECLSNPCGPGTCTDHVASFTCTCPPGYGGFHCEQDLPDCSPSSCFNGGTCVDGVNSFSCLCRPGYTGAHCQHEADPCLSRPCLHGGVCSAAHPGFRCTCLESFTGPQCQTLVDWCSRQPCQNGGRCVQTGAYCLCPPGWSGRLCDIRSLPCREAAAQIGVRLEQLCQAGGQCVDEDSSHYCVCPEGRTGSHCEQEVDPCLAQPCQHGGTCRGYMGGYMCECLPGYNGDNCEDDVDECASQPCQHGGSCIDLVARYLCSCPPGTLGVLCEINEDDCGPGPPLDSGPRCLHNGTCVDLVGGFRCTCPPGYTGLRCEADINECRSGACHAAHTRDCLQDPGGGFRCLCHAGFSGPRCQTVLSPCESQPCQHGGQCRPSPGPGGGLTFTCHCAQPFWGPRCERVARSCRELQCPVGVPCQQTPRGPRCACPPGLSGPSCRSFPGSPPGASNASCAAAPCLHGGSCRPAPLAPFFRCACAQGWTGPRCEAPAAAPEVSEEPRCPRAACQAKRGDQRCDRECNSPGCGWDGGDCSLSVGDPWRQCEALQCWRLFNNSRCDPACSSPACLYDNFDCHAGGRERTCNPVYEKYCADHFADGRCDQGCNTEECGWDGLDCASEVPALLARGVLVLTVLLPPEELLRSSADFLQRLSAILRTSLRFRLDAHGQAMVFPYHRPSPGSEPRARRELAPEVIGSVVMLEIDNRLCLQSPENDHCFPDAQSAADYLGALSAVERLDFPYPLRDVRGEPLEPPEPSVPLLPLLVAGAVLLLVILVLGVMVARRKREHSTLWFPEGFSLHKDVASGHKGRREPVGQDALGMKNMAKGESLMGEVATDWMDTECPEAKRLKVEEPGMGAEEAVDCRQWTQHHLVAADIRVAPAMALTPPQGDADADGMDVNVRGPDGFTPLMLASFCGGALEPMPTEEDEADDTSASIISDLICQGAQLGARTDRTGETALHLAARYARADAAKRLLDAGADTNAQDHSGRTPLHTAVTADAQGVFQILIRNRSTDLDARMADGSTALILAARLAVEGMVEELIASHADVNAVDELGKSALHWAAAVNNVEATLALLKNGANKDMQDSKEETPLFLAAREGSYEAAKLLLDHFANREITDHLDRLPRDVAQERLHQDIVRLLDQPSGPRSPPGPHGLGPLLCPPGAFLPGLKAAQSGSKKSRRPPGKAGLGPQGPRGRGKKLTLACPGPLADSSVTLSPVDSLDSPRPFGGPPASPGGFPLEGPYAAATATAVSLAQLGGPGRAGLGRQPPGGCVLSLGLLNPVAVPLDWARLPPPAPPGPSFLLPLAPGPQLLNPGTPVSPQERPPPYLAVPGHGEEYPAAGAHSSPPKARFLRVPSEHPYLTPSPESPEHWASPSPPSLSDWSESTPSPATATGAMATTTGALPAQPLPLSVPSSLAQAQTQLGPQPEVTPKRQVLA

For the compound `CCOC(=O)CCN1C(=O)[C@H]2[C@H]3[C@H](O)[C@H](O)CC(=NOC[C@@H](O)COCc4ccco4)[C@@H]3CC[C@H]2C1=O`, the composite z-score is 0.163 in test [1]; 0.545 in [5]; 0.0814 in test [7]; -0.298 in test [8]; -0.62 in test [9]; -0.0764 in test [10]. Besides, the composite z-score in test [11] was 0.0645; in [12], 0.587; in [13], 0.437; in test [15], -0.133; in test [16], -0.412; in test [17], -0.0138. In addition, the composite z-score in [18] was -0.295; in test [19], -0.144; in test [20], 0.383. The z-score is 0.133 (inactive) in [2]; -0.226 (inactive) in test [3]; -0.0839 (inactive) in test [4]; 0.383 (inactive) in test [6]; 0.395 (inactive) in test [14].
For `COc1ccccc1CN1C(=O)c2ccccc2[C@@]2(Cc3ccccc3N(C(C)C)C2=O)[C@@H]1c1ccc(CO)cc1`, the composite z-score was 0.303 in test [1]; -0.114 in test [5]; -0.0999 in test [7]; -0.0723 in test [8]; -0.186 in [9]; -0.194 in test [10]. Besides, the composite z-score in [11] is 0.139; in test [12], -0.119; in test [13], 0.414; in test [15], -0.194; in test [16], -0.467; in [17], -0.418. Besides, the composite z-score in test [18] was -0.119; in test [19] it was -0.39; in test [20] it was 0.602. Moreover, the z-score was -1.69 (inactive) in test [2]; -0.373 (inactive) in [3]; -1.34 (inactive) in test [4]; 1.26 (inactive) in test [6]; -0.938 (inactive) in [14].
On to `C[C@H](c1ccccc1)N1C(=O)[C@H]2[C@@H]3C(=CC[C@H]2C1=O)C(=O)[C@H]1O[C@H]1[C@H]3O`, for which the composite z-score was -0.511 in test [1]; -0.597 in [5]; -0.0305 in test [7]; 0.447 in test [8]; 0.172 in test [9]; -0.138 in test [10]. Moreover, the composite z-score in [11] is 0.816; in test [12] it was -0.191; in test [13], -0.559; in test [15], 0.388; in [16], 0.359; in test [17], 0.626. Also, the composite z-score amounted to 0.359 in test [18], 0.87 in test [19] and 0.527 in test [20]. The z-score is 0.389 (inactive) in [2]; -1.84 (inactive) in test [3]; 0.292 (inactive) in test [4]; -0.295 (inactive) in [6]; 4.45 (inactive) in test [14].
As for `COC(=O)CC=C[C@@H](C)[C@H](OC)c1ccccc1Br`, the composite z-score in test [1] was 0.0909; in test [5], 0.154; in [7] it was -0.188; in test [8], 0.462; in test [9], -0.105; in [10] it was -0.113. For the same compound, the composite z-score in test [11] is -0.581; in test [12], -0.133; in [13], -0.499; in test [15] it was 0.0042; in [16], 0.169; in test [17], 0.181. The composite z-score in test [18] came out at 0.231; in [19], 0.503; in test [20], 0.887. In addition, the z-score was 0.703 (inactive) in test [2]; -0.636 (inactive) in [3]; -0.417 (inactive) in [4]; 0.469 (inactive) in test [6]; -0.0767 (inactive) in test [14].
Take `CC(=O)OC[C@H]1O[C@H](C#CCCCc2ccccc2)C=C[C@@H]1OC(C)=O`: the composite z-score was 0.351 in test [1]; 1.01 in test [5]; -0.239 in test [7]; 0.66 in test [8]; 0.389 in test [9]; -0.0703 in [10]. Further, the composite z-score in [11] is 0.829; in test [12], -0.194; in [13] it was -0.33; in test [15], 0.687; in test [16] it was -0.0427; in [17], 0.0559. Moreover, the composite z-score in [18] came to 0.556; in test [19] it was 0.3; in test [20] it was 1.03. The z-score in test [2] is 0.458 (inactive); in test [3] it was -19.5 (active); in test [4] it was -0.967 (inactive); in test [6], 0.0065 (inactive); in test [14] it was 0.492 (inactive).
